The values that follow come from PubChem BioAssay (NCI).

Compounds without any hit were thinned out: in the full panel of roughly 79,000, 15% have a hit. A number with no mark means an inactive call. Activity calls are given as the source filed them. No stated cut-off is given here; in the data, active means growth inhibition above about 70%; inactive means the rest.

The nature of the test: NCI Yeast Anticancer Drug Screen. Data for the wt2 strain (AID 169).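 Further: 0% = growth of vehicle-treated yeast cultures.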 Particulars: S. cerevisiae wt2 strain growth inhibition; at 11.0 µM; active compounds read high. The method in brief: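 Against vehicle-treated controls, the growth of yeast exposed to each compound was compared, and the inhibition was recorded.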
As for `CS(=O)(=O)SCc1ccc([N+](=O)[O-])cc1`, the growth inhibition is 69%.
For the molecule `Cc1csc(=S)n1OC(=O)NC1CCCCC1`, the growth inhibition was 99% (active).
As to `CCOc1ccc(NC(=O)C2=C(C)NC(C)=C(C(=O)Nc3ccc(OCC)cc3)C2c2cccc([N+](=O)[O-])c2)cc1`, the growth inhibition is -2%.
The figure for `CC(C)(C)N=C(NO)c1ccccc1` is 8%; for `CCCCC/C(=C(\C#N)C(=O)OCC)c1ccccc1` it is -3%; for `O=C(NCCCl)Sc1ccc(Cl)cc1` it is 0%.
In the case of `O=C1Nc2ccc(Br)cc2C1=Nc1ccc2c(c1)OCO2`, the growth inhibition was -22%.
In the case of `CCC(C)OC(=O)Nc1ccc(C)c(NC(=O)OC(C)CC)c1` (configuration not stated) it was -2%; in that of `O=C(O)c1cc2ccc(Cl)cc2c(O)c1C1=CCCCC1`, 23%.
Regarding `CN(C)Cc1cc(N=Nc2ccc(Cl)cc2)ccc1OC(=O)c1ccccc1`, the growth inhibition was 6%.
For the molecule `CN1CCN(C(=O)/C=C/C(=O)c2ccccc2)CC1`, the growth inhibition was 36%.
The figure for `CCCC/C=C/C(C)(C(=O)OCC)C(=O)OCC` is -6%; for `Cc1nc(-c2cc3cc([N+](=O)[O-])ccc3oc2=O)cs1` it is -11%; for `Cc1nc2ccccc2nc1NNc1ccccc1` it is 14%.
`CN(C)[C@@H]1C(=O)C(C(N)=O)=C(O)[C@@]2(O)C(=O)C3=C(O)c4c(O)cccc4C[C@H]3C[C@@H]12`: the growth inhibition is 52%.
In the case of `COc1ccc(NC(=O)CC2SC(=Nc3ccccc3C)NC2=O)c([N+](=O)[O-])c1` (configuration not stated) it was 1%.
With `COc1cc(O)c2c(c1O)C(=O)c1cc(C)ncc1C2=O`, the growth inhibition was 83% (active).
